# About 2,000 (36%) of roughly 5,500 compounds were called active. Inconclusive results (about 18%) are left out. The list shows a part of the results. A number with no mark means an inactive call. Rule as the data show it: active = normalized growth mostly below about 0.91 (no sharp cut-off); inconclusive = no clear call, values can overlap the other calls; inactive = mostly above about 0.92.
# Test: chemical genetic growth profiling, strain panel (AID 1159580);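 also: tested at 20 µM; growth read once vehicle control cultures reached saturation at 30 °C; 1 = growth at the plate median or of vehicle wells; lower values mean less growth of the strain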
# Details: S. cerevisiae deletion strains, growth OD
# [1] = locus YDL101C, strain DUN1, active compounds read low
# [2] = locus YHR030C, strain SLT2, active compounds read low
compound,measurement,setting,value
Cc1ccc(Sc2ncccc2NS(=O)(=O)c2ccc(Cl)cc2)cc1,normalized growth,"locus YAR019C, strain CDC15, active compounds read low",0.933
same,normalized growth,"locus YBL105C, strain PKC1, active compounds read low",0.924
same,normalized growth,"locus YBR135W, strain CKS1, active compounds read low",0.935
same,normalized growth,"locus YBR136W, strain MEC1, active compounds read low",0.922
same,normalized growth,"locus YBR160W, strain CDC28, active compounds read low",0.934
same,normalized growth,"locus YDL017W, strain CDC7, active compounds read low",0.937
same,normalized growth,"locus YDL028C, strain MPS1, active compounds read low",0.932
same,normalized growth,[1],0.947
same,normalized growth,"locus YDL108W, strain KIN28, active compounds read low",0.919
same,normalized growth,"locus YDL132W, strain cdc53, active compounds read low",0.932
same,normalized growth,"locus YDL214C, strain PRR2, active compounds read low",0.852
same,normalized growth,"locus YDR052C, strain DBF4, active compounds read low",0.952
same,normalized growth,"locus YDR054C, strain cdc34, active compounds read low",0.922
same,normalized growth,"locus YDR226W, strain ADK1, active compounds read low",0.938
same,normalized growth,"locus YDR477W, strain SNF1, active compounds read low",0.881
same,normalized growth,"locus YER123W, strain YCK3, active compounds read low",0.823
same,normalized growth,"locus YER133W, strain GLC7, active compounds read low",0.855
same,normalized growth,"locus YFL009W, strain cdc4, active compounds read low",0.935
same,normalized growth,"locus YFL029C, strain CAK1, active compounds read low",0.931
same,normalized growth,"locus YFR003C, strain YPI1, active compounds read low",0.929
same,normalized growth,"locus YFR019W, strain FAB1, active compounds read low",0.923
same,normalized growth,"locus YFR028C, strain CDC14, active compounds read low",0.926
same,normalized growth,"locus YGR040W, strain KSS1, active compounds read low",0.858
same,normalized growth,"locus YGR052W, strain FMP48, active compounds read low",0.907
same,normalized growth,"locus YGR092W, strain DBF2, active compounds read low",0.826
same,normalized growth,[2],0.839 (active)
same,normalized growth,"locus YHR079C, strain IRE1, active compounds read low",0.87
same,normalized growth,"locus YHR082C, strain KSP1, active compounds read low",0.845
same,normalized growth,"locus YHR205W, strain SCH9, active compounds read low",0.852
same,normalized growth,"locus YIL147C, strain SLN1, active compounds read low",0.917
same,normalized growth,"locus YJL095W, strain BCK1, active compounds read low",0.909
same,normalized growth,"locus YJL128C, strain PBS2, active compounds read low",0.88
same,normalized growth,"locus YJL157C, strain FAR1, active compounds read low",0.856
same,normalized growth,"locus YJR016C, strain ILV3, active compounds read low",0.919
same,normalized growth,"locus YJR066W, strain TOR1 (second series), active compounds read low",0.851
same,normalized growth,"locus YJR066W, strain TOR1, active compounds read low",0.882
same,normalized growth,"locus YKL048C, strain ELM1, active compounds read low",0.888
same,normalized growth,"locus YKL067W, strain YNK1, active compounds read low",0.894
same,normalized growth,"locus YKL101W, strain HSL1, active compounds read low",0.884
same,normalized growth,"locus YKL193C, strain SDS22, active compounds read low",0.932
same,normalized growth,"locus YKL203C, strain TOR2, active compounds read low",0.928
same,normalized growth,"locus YLR113W, strain HOG1, active compounds read low",0.809 (active)
same,normalized growth,"locus YLR133W, strain CKI1, active compounds read low",0.894
same,normalized growth,"locus YLR403W, strain SFP1, active compounds read low",0.861
same,normalized growth,"locus YML070W, strain DAK1, active compounds read low",0.849
same,normalized growth,"locus YMR001C, strain CDC5, active compounds read low",0.928
same,normalized growth,"locus YMR205C, strain PFK2 (second series), active compounds read low",0.888
same,normalized growth,"locus YMR277W, strain FCP1, active compounds read low",0.934
same,normalized growth,"locus YNL006W, strain LST8, active compounds read low",0.947
same,normalized growth,"locus YNL020C, strain ARK1, active compounds read low",0.879
same,normalized growth,"locus YNL161W, strain CBK1, active compounds read low",0.929
same,normalized growth,"locus YNL183C, strain NPR1, active compounds read low",0.897
same,normalized growth,"locus YNL207W, strain RIO2, active compounds read low",0.924
same,normalized growth,"locus YNL222W, strain SSU72, active compounds read low",0.933
same,normalized growth,"locus YNL307C, strain MCK1 (second series), active compounds read low",0.885
same,normalized growth,"locus YOL078W, strain AVO1, active compounds read low",0.94
same,normalized growth,"locus YOL136C, strain PFK27, active compounds read low",0.854
same,normalized growth,"locus YOR061W, strain CKA2, active compounds read low",0.85
same,normalized growth,"locus YOR119C, strain RIO1, active compounds read low",0.912
same,normalized growth,"locus YOR231W, strain MKK1, active compounds read low",0.891
same,normalized growth,"locus YOR329C, strain SCD5, active compounds read low",0.929
same,normalized growth,"locus YPL031C, strain PHO85, active compounds read low",0.866
same,normalized growth,"locus YPL153C, strain RAD53, active compounds read low",0.863
same,normalized growth,"locus YPL204W, strain HRR25, active compounds read low",0.884
same,normalized growth,"locus YPL209C, strain IPL1, active compounds read low",0.934
same,normalized growth,"locus YPL256C, strain CLN2, active compounds read low",0.827 (active)
same,normalized growth,"locus YPR025C, strain CCL1, active compounds read low",0.933
same,normalized growth,"locus YPR106W, strain ISR1, active compounds read low",0.925
same,normalized growth,"locus YPR111W, strain DBF20, active compounds read low",0.924
same,normalized growth,"strain NNK1, active compounds read low",0.92
same,normalized growth,"strain TSCII, active compounds read low",0.928
Cc1ccc(Sc2ncccc2C(=O)NCC(=O)O)cc1,normalized growth,"locus YAL013W, strain DEP1, active compounds read low",1.03
same,normalized growth,"locus YBR229C, strain ROT2, active compounds read low",1.02
same,normalized growth,[1],1.04
same,normalized growth,"locus YDL134C, strain PPH21, active compounds read low",0.999
same,normalized growth,"locus YDR150W, strain NUM1, active compounds read low",1.03
same,normalized growth,"locus YEL061C, strain CIN8, active compounds read low",1.01
same,normalized growth,"locus YGR078C, strain PAC10, active compounds read low",1.04
same,normalized growth,[2],1.06
same,normalized growth,"locus YHR087W, strain rtc3, active compounds read low",0.994
same,normalized growth,"locus YJR043C, strain POL32, active compounds read low",0.962
same,normalized growth,"locus YJR075W, strain HOC1, active compounds read low",1.02
same,normalized growth,"locus YLR039C, strain RIC1, active compounds read low",1
same,normalized growth,"locus YLR058C, strain SHM2 (second series), active compounds read low",1.02
same,normalized growth,"locus YLR085C, strain ARP6, active compounds read low",1.02
same,normalized growth,"locus YLR262C, strain YPT6, active compounds read low",1.01
same,normalized growth,"locus YML094W, strain GIM5, active compounds read low",0.992
same,normalized growth,"locus YMR219W, strain ESC1, active compounds read low",1.01
same,normalized growth,"locus YMR263W, strain SAP30, active compounds read low",1.02
same,normalized growth,"locus YNL153C, strain GIM3, active compounds read low",1.03
same,normalized growth,"locus YNL298W, strain CLA4 (second series), active compounds read low",1.02
same,normalized growth,"locus YNL322C, strain KRE1, active compounds read low",1.01
same,normalized growth,"locus YNR030W, strain Alg12, active compounds read low",1.02
same,normalized growth,"locus YOL006C, strain TOP1, active compounds read low",1.04
same,normalized growth,"locus YPL055C, strain LGE1, active compounds read low",1.01
same,normalized growth,"locus YPL241C, strain CIN2, active compounds read low",0.996
same,normalized growth,"locus YPR135W, strain CTF4, active compounds read low",1.08

# — PubChem BioAssay AID1159580 (chemical genetic matrix, 2015)
